A selection: hits, their analogues and other compounds. The true share with any hit is near 6.9%.
KB-V1 cytotox: qHTS assay for MDR1-selective chemotherapeutics: Primary screen using the drug-selected MDR subline cells KB-V1. KB-V1 MDR cells viability, CellTiter-Glo, 72 h. Potency, µM (series often up to 46.1 µM), hits mostly cytotoxic. 400,000 compounds, 3.4% hits. AID 1347076, 2019; further: potency means the concentration at half of the fitted maximal effect; on the % scale 0 is the no-effect control and ±100 the full control effect; nearly all actives have a fitted effect of over 60% in size
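Readout: CellTiter-Glo luminescence, 10 min after addition. Cells: KB-V1 MDR subline, 72 h at 37 degrees C with compound. Analysis: corrected, normalized data fitted to concentration-effect curves.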
ASM inhibitor: Inhibitors of Secretory Acid Sphingomyelinase (S-ASM): qHTS; Sphingomyelin phosphodiesterase (Homo sapiens), P17405; placental ASM, HMU-PC fluorogenic substrate, 60 min; Potency, µM (highest dose often 57.5 µM), for inactives: at the top dose activity change, negative = inhibition, usual class: inhibitors; 340,000 compounds, 0.006% hits; AID 504937, 2011; further: potency means the concentration at half of the fitted maximal effect
Target sequence (P17405 47-631 limits assumed): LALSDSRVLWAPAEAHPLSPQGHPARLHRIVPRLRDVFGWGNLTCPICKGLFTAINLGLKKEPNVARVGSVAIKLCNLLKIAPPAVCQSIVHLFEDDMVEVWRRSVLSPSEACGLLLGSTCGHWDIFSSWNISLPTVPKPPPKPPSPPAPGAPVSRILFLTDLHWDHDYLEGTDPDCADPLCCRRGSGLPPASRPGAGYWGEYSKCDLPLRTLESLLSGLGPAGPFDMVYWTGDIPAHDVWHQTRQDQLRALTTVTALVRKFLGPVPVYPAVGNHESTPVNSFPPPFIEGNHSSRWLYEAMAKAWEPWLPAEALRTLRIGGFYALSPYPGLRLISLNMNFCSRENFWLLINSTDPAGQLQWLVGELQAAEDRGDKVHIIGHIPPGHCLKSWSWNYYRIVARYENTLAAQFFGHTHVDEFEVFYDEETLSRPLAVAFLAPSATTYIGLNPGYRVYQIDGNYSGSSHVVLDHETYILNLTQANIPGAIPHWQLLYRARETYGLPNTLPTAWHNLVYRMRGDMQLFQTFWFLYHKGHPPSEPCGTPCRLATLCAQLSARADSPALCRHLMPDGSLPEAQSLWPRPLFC
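Fluorogenic HMU-PC substrate (9 uM final) is turned over by placental ASM in 60 min at 37 C after a 10 min compound preincubation. Reaction ended by alkaline stop (pH 10), with fluorescence read at 386/447 nm.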
SW480 rereplic: A quantitative high throughput screen for small molecules that induce DNA re-replication in SW480 colon adenocarcinoma cells; 340,000 compounds, 1.8% hits; Potency, µM (top dose mostly 46.1 µM), for inactives: at the highest dose re-replication activation, actives largely listed as activators; SW480 DNA re-replication, Hoechst DNA content imaging, 48 h; further: potency means the concentration at half of the fitted maximal effect; % of control where 0% means no effect; nearly all actives have a fitted effect of over 55% in size
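SW480 cells exposed to compounds for 48 hr at 37 C, 5% CO2, then Hoechst-stained 40 min. Nuclear DNA content imaged by fluorescence scanning (405 nm excitation, 500-530 nm emission); re-replication scored as increased high-intensity nuclei.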
MCF10A rerep: A quantitative high throughput screen for small molecules that induce DNA re-replication in MCF 10a normal breast cells; MCF 10A DNA re-replication, Hoechst nuclear intensity, 48 h; Potency, µM (highest dose often 46.1 µM), for the others: at the highest dose activity, positive = re-replication, most hits filed as activators; 350,000 compounds, 2.9% hits; further: potency means the concentration at half of the fitted maximal effect; % of control where 0% means no effect; nearly all actives have a fitted effect of over 50% in size
KB-3-1 tox: qHTS assay for MDR1-selective chemotherapeutics: Primary screen using the parental adenocarcinoma cell KB-3-1; Potency, µM (highest dose often 46.1 µM), actives largely listed as cytotoxic; AID 1347075, 2019; KB-3-1 viability, CellTiter-Glo ATP luminescence, 72 h; 400,000 compounds, 1.4% hits; further: potency means the concentration at half of the fitted maximal effect; on the % scale 0 is the no-effect control and ±100 the full control effect; nearly all actives have a fitted effect of over 60% in size
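72 h, 37 °C compound treatment of KB-3-1 parental cells; CellTiter-Glo added, 10 min, luminescence read. Data corrected against DMSO-only plates and normalized before curve fitting.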
Giardia killer: Small Molecules that selectively kill Giardia lamblia: qHTS; Giardia lamblia trophozoite viability; activity change, % at 7.66 µM, hits read low; 340,000 compounds, 0.15% hits; in the data active means activity change below about -80%; inconclusive means between about -30% and that limit;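 further: parasites exposed to compound for two days anaerobically before the ATP read; on the % scale 0 is the no-effect control and ±100 the full control effect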
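Anaerobic 48 hrs incubation at 37 deg C of 100 trophozoites/well with test compounds; ATPLite 1-Step luminescence, 15-30 min RT, reports cellular ATP as viability.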
* = called active by the depositor; i = inactive; ? = inconclusive; . = no result given; [ ] = remark or other dose. Unless noted, the call rests on the fitted dose curve; in most records, active means well fitted curve in the direction sought with a large enough effect; inconclusive means small, poorly fitted or top-dose-only effect, or another doubt; inactive means no such curve, though single readings can be large; an effect the other way counts as inactive or inconclusive.

SMILES	KB-V1 cytotox	ASM inhibitor	SW480 rereplic	MCF10A rerep	KB-3-1 tox	Giardia killer
COc1ccc(Cl)c2sc(NC(=O)C3=COCCO3)nc12	i	-1%	5.2µM*	-3%	i	2
CCCCNC(=O)CCn1nc(-c2ccc(C)cc2)c2ccccc2c1=O	?	0%	-2%	-4%	i	8
Clc1cccc[n+]1CCc1ccccc1	i	.	.	.	i	.
COc1ccc(C(CNC(=O)c2cc3c(s2)CCC(C)C3)N2CCCC2)cc1 (centres undefined)	i	5%	?	?	21µM*	3
O=[N+]([O-])c1ccc2c(c1)C=C/C2=C/c1ccccc1	i	.	.	.	i	.
O=[N+]([O-])c1ccc(C=C2c3ccccc3-c3ccccc32)cc1	?	.	.	.	i	.
CSc1ccccc1NC(=O)CSCc1nc2sc(C)c(C)c2c(=O)[nH]1	i	1%	-26%	2.3µM*	i	-3
CNc1nc(Cl)c(SC)c(NCc2ccc(F)cc2)n1	i	-5%	26%	29%	i	-13
CCCC(=O)Nc1nn(C)c2nc3c(C)cccc3cc12	i	180%	?	?	i	-13
CCOC(=O)CSc1nc(Nc2ccc3c(c2)OCO3)c2ccccc2n1	i	-11%	1%	-4%	i	3
COc1ccccc1[C@@H]1C(c2cccc(C)c2)=NN(c2ccc(Br)cc2)[C@H]1C(=O)N1CCOC1=O	i	i	21µM*	?	i	9
CC(C)Nc1ccc(-c2nc(-c3ccncc3)no2)cc1[N+](=O)[O-]	i	.	.	.	i	.
CCn1c(N2CCN(S(=O)(=O)c3ccccc3C(F)(F)F)CC2)nc2ccccc21	18µM*	-2%	11%	?	i	7
COc1ccc(N2CCN(C(=O)COC(=O)COc3cccc(C(F)(F)F)c3)CC2)cc1	?	3%	-6%	5%	i	-10
CNC(=O)c1cc(Oc2ccc(NC(=O)Nc3ccc(Cl)c(C(F)(F)F)c3)cc2)ccn1	?	-22%	?	16µM*	?	-7
Cc1ccc(Cn2ccsc2=NC(=O)COC(=O)C(C)C)cc1	i	3%	2%	2%	16µM*	-4
CCSc1nc(C)c(C)c(=O)[nH]1	i	4%	-9%	4%	i	-1
O=C(N/C(=C/C=C/c1ccccc1)C(=O)N1CCCCC1)c1ccc([N+](=O)[O-])cc1	i	-11%	-30%	0.58µM*	i	12
COc1ccc(/C=C/C(=O)OCCC(C)C)cc1	.	.	3%	14%	.	.
Cc1ccc(CSc2nnc(-c3cccc(S(=O)(=O)N4CCOCC4)c3)n2CC(C)C)cc1	4.6µM*	-1%	6%	24%	23µM*	9
COc1ccc(Cc2n[nH]c(=S)n2NC(=O)Nc2ccc(Cl)c(Cl)c2)cc1	i	-5%	-4%	17%	i	-19
COC(=O)c1cc(NC(=O)CN(c2ccccc2OC)S(=O)(=O)c2ccccc2)ccc1Cl	i	-7%	-2%[9.22 µM]	29%	i	8
COc1ccc2c(c1)c1nnc(SC(C)C)nc1n2C	.	.	.	.	.	12
CC(C)(C)OC(=O)N[C@@H](Cc1ccccc1)c1nnc(SCC(=O)c2ccc(Cl)cc2)o1	16µM*	0%	?	?	i	3
O=C(NCC1CCCCC1)C1CCCN(C(=O)NC2CCCCC2)C1 (centres undefined)	4.1µM*	2%	0%	7%	?	4
SMILES	KB-V1 cytotox	ASM inhibitor	SW480 rereplic	MCF10A rerep	KB-3-1 tox	Giardia killer
CSc1nc2c(cnn2-c2ccc(C)c(C)c2)c(=O)[nH]1	?	-2%	-11%	0%	1.6µM*	-7
O=C(CCc1nc2ccccc2c(=O)[nH]1)Nc1nnc(SCc2ccccc2)s1	i	-2%	-11%	11%	i	-8
Clc1cccc(OCCN2CCNCC2)c1	i	0%	18µM*	4%	i	2
O=C1NC[C@@H](CCCCN2C[C@H](Cc3ccccc3)N(CCC3CCCCC3)C(=O)C2=O)N(CC2CCCCC2)C1=O	i	.	.	.	i	.
O=C(N/N=C/c1ccc([N+](=O)[O-])o1)C1CC1	?	-2%	?	11%	i	-85*
CCN(Cc1cccc(S(=O)(=O)O)c1)c1ccc(C(=C2C=CC(=[N+](CC)Cc3cccc(S(=O)(=O)O)c3)C=C2)c2ccc(O)cc2S(=O)(=O)O)cc1	i	.	.	.	i	.
Cc1cccc2cc(CN(Cc3nnnn3C3CCCCC3)C3CCCC3)c3nnnn3c12	21µM*	-7%	0%	17%	?	-1
CCC1(C)CC2(CCCN(CCC(=O)c3ccccc3)C2)CCO1 (centres undefined)	i	3%	11%	21µM*	i	0
O=C(NCC(=O)N1CCCCCCC1)c1cccc([N+](=O)[O-])c1	21µM*	3%	2%	0%	i	16
N#Cc1ccc(-c2nc3ccc(Br)cc3c(=O)n2O)cc1	i	1%	-4%	1%	?	-8
CN(C)CCCN(C(=O)c1ccc(C(=O)c2ccccc2)cc1)c1nc2cc3c(cc2s1)OCO3	21µM*	-21%	?	?	?	17
CCc1cc(C(=O)Cc2ccc(F)cc2)c(O)cc1O	16µM*	-9%	-2%	9%	?	4
Nc1ccc(S(=O)(=O)NCC(=O)OCCOc2ccccc2)cc1[N+](=O)[O-]	i	-5%	-67%	15µM*	i	6
CCN(CC)CCNC(=O)Cc1nn(Cc2ccccc2)c(=O)c2ccccc12	i	-1%	2.3µM*	175%	i	0
Cc1cc2oc(C(=O)Nc3ccc(S(=O)(=O)N4CCCCCC4)cc3)cc(=O)c2cc1C	?	.	.	.	i	.
CCN1CCc2c(sc(NC(=O)c3ccc(S(=O)(=O)N4CCCC(C)C4)cc3)c2C(=O)OC)C1 (centres undefined)	i	.	.	.	i	.
COc1ccc(-c2n[nH]c(C)c2-c2cnn(-c3ccccc3)c2)c(O)c1	?	?	?	21µM*	i	5
Cc1ccnc(NC(=O)CSc2ccc3c(c2)OCCO3)c1	18µM*	3%	-5%	3%	i	-11
COc1ccc(NS(=O)(=O)c2ccc3c(c2)NC(=O)C(C)S3)cc1 (centres undefined)	i	-5%	-12%	3%	?	-14
O=C1CCCN1c1ccc(S(=O)(=O)NCCc2ccc(Cl)cc2)cc1	18µM*	1%	-2%	5%	i	-8

Screens (PubChem)
